The subject of this test is Caenorhabditis elegans N2 infected with Nematocida parisii ERTm1. Kind of test: progeny production relative to DMSO uninfected control; higher = more progeny despite microsporidia infection (inhibition of infection with low host toxicity). The settings on record: infection time 6 days. The method in brief: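 Bleach-synchronised wild-type C. elegans L1 larvae (100 per well) were placed in 96-well plates with K-medium, E. coli OP50 and 15,000 N. parisii spores/μL, with compound pinned to 100 μM or 40 μM in 1% DMSO. Plates were shaken at 21°C for 6 days; worms were then Rose Bengal-stained, flatbed-scanned and counted with WorMachine, each compound and dose tested three times. Progeny production is given as a percentage of the spore-free vehicle control, averaged across replicates.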

Each structure is given as a SMILES string. ± gives the standard deviation of the averaged measurements.

In the case of `O=C(NCc1ccc(F)cc1)c1c(O)c2ncccc2[nH]c1=O`, the progeny production worked out at 5.38 ± 2.2% (40 µM) and 16 ± 8.6% (100 µM).

Regarding `Cc1nc(N(C)C(=O)Cc2ccc(-c3ccccn3)cc2)sc1S(N)(=O)=O`, the progeny production (40 µM) is 3.86 ± 0.4% and the progeny production (100 µM) amounted to 12.9 ± 8.8%.

`CCCCc1ccc(-c2nc(C)c(C(=O)OC)s2)cc1` yielded a progeny production (40 µM) of 4.25 ± 0.74% and a progeny production (100 µM) of 12.2 ± 3.7%.

`O=c1[nH]cnc2c1ncn2[C@H]1CC[C@@H](CO)O1` showed a progeny production (40 µM) of 6.61 ± 0.81% and a progeny production (100 µM) of 9.85 ± 7.2%.

Take `CSC[C@H]1CN(Cc2c[nH]c3c(N)ncnc23)C[C@@H]1O`: the progeny production by setting is: (40 µM) 8.02 ± 2.9%; (100 µM) 15.3 ± 10%.

Consider `c1cnc(NCc2ccc(CNc3ncccn3)cc2)nc1`, for which the progeny production worked out at 3.1 ± 0.72% (40 µM) and 9.59 ± 5.8% (100 µM).

With `Cc1ccc(Oc2ccccc2-c2csc(N=C3NCCCN3)n2)c(C)c1`, the progeny production (40 µM) came out at 4.22 ± 1.2% and the progeny production (100 µM) came to 14.8 ± 12%.

Regarding `O=C1CCC(N2C(=O)c3ccccc3C2=O)C(=O)N1` (stereo unspecified), the progeny production by setting is: (40 µM) 9.53 ± 5.1%; (100 µM) 13.3 ± 8.9%.

Turning to `O=C(N[C@H](CCS)C(=O)N[C@H](Cc1ccccc1)C(=O)O)c1cc2ccccc2[nH]1`, the progeny production was found to be 6.68 ± 3.5% (40 µM) and 11.3 ± 6.7% (100 µM).

Regarding `CC(C)C(=O)N[C@H]1[C@H]([C@H](O)[C@H](O)CO)OC(C(=O)O)=C[C@@H]1N=[N+]=[N-]`, the progeny production was found to be 5.36 ± 3.2% (40 µM) and 14.6 ± 5.9% (100 µM).

With `CS(=O)(=O)c1ccc(Oc2ccc(Cl)cc2)cc1`, the progeny production runs as follows: (40 µM) 2.98 ± 0.48%; (100 µM) 13.1 ± 9.1%.

As for `N#Cc1cc([N+](=O)[O-])ccc1Oc1ccccc1Cl`, the progeny production worked out at 5.2 ± 2% (40 µM) and 14.5 ± 8.1% (100 µM).

In the case of `CC[C@@H](CO)NCCN[C@@H](CC)CO`, the progeny production turned out to be 4.98 ± 2.4% (40 µM) and 6.91 ± 5.6% (100 µM).

As for `OC(Cn1cncn1)(Cn1cncn1)c1ccc(F)cc1F`, the progeny production is, setting by setting: (40 µM) 3.82 ± 1.7%; (100 µM) 22 ± 18%.

With `O=S(=O)(Nc1ccc(-n2cccc2)cc1)c1ccc(Cl)c(Cl)c1`, the progeny production was 6.12 ± 3.2% (40 µM) and 35.7 ± 29% (100 µM).

For the molecule `NC[C@H]1OB(O)c2c(OCCCO)cccc21`, the progeny production by setting is: (40 µM) 4.23 ± 2.7%; (100 µM) 6.44 ± 4.8%.

For `O=C(NO)C1(CS(=O)(=O)c2ccc(Oc3ccc(Cl)cc3)cc2)CCOCC1`, the progeny production by setting is: (40 µM) 5.79 ± 0.11%; (100 µM) 7.72 ± 4.5%.

Take `Cc1c(N)cccc1Cn1ccc(OCCc2cccs2)cc1=O`: the progeny production runs as follows: (40 µM) 7.99 ± 2.1%; (100 µM) 15.6 ± 15%.

`CC1CCc2c(N3CCC(O)CC3)c(F)cc3c(=O)c(C(=O)O)cn1c23` (stereo unspecified): the progeny production was 8.47 ± 4.4% (40 µM) and 11 ± 2.9% (100 µM).

For the molecule `COc1cc2c(O)c3c(c(-c4ccc5c(c4)OCO5)c2cc1OC)C(=O)OC3`, the progeny production reads like this: (40 µM) 4.37 ± 1.7%; (100 µM) 3.64 ± 3.2%.

Take `OCCCCn1cnc2c(O)nc(NCc3ccc(Cl)c(Cl)c3)nc21`: the progeny production (40 µM) worked out at 4.76 ± 1.4% and the progeny production (100 µM) was 10.6 ± 7.9%.

As to `Fc1ccc2c(/C=C/c3nnn[nH]3)c[nH]c2c1`, the progeny production worked out at 3.91 ± 4% (40 µM) and 12.2 ± 9.8% (100 µM).

Regarding `CC(=N)N1CC[C@H](SC2=C(C(=O)O)N3C(=O)[C@@H]([C@@H](C)O)[C@H]3C2)C1`, the progeny production came to 4.18 ± 0.82% (40 µM) and 11.1 ± 7.9% (100 µM).

With `CCNC(=O)Nc1cc2c(-c3ccnc(C)c3)ccc(CNC(=O)OC)c2cn1`, the progeny production is, setting by setting: (40 µM) 4.61 ± 1.9%; (100 µM) 17.2 ± 9.9%.

As for `CN(Cc1ccc(C(C)(C)C)cc1)Cc1cccc2ccccc12`, the progeny production was 5.41 ± 2% (40 µM) and 17 ± 17% (100 µM).

For the molecule `C=C(C)[C@@H]1CC[C@]2(C(=O)O)CC[C@]3(C)[C@H](CC[C@@H]4[C@@]5(C)CC[C@H](O)C(C)(C)[C@@H]5CC[C@]43C)[C@@H]12`, the progeny production is 6.56 ± 0.21% (40 µM) and 9.57 ± 2% (100 µM).

As for `CC[C@H](CO)Nc1nc(NCc2ccccc2)c2ncn(C(C)C)c2n1`, the progeny production was determined as 4.15 ± 1.7% (40 µM) and 13.5 ± 9.8% (100 µM).

Consider `C=C(C)n1c(=O)n(Cc2ccccc2C)c2ccccc21`, for which the progeny production runs as follows: (40 µM) 6.26 ± 0.83%; (100 µM) 14.5 ± 10%.

In the case of `Cc1nc2ccc(Cl)cc2c(-c2ccccc2)c1CC(=O)O`, the progeny production reads like this: (40 µM) 6.84 ± 5.6%; (100 µM) 13.8 ± 12%.

In the case of `C=C[C@]1(C)C[C@@H](OC(=O)CS[C@@H]2C[C@H]3CC[C@@H](C2)N3C)[C@]2(C)[C@H](C)CC[C@]3(CCC(=O)[C@H]32)[C@@H](C)[C@@H]1O`, the progeny production is, setting by setting: (40 µM) 11.3 ± 8.7%; (100 µM) 15.1 ± 6.1%.

`CCOC(=O)Nc1cc(NC(C)CC(C)CN(CC)CC)c2nc(-c3ccccc3)c(-c3ccccc3)nc2n1` (stereo unspecified): the progeny production reads like this: (40 µM) 2.55 ± 1%; (100 µM) 13.3 ± 9.8%.

As for `Cc1cc(CCCOc2c(C)cc(-c3noc(C(F)(F)F)n3)cc2C)on1`, the progeny production is, setting by setting: (40 µM) 1.93 ± 0.29%; (100 µM) 15.4 ± 3.2%.

On to `COc1cc(Cc2cc(N)nc(N)n2)cc(OC)c1OC`, for which the progeny production by setting is: (40 µM) 5.56 ± 1.2%; (100 µM) 19.2 ± 12%.

For the molecule `CC(C)(C)c1ccc(OCCn2nc(C(=O)O)c3ccccc3c2=O)cc1`, the progeny production by setting is: (40 µM) 4.58 ± 1.4%; (100 µM) 12 ± 6.5%.

Turning to `Nc1cccc(-c2nc(N)nc(NC3Cc4ccccc4C3)n2)c1`, the progeny production reads like this: (40 µM) 8.19 ± 3.8%; (100 µM) 20.6 ± 10%.

Turning to `COc1ccc2c(c1)cc(CNC(=O)c1cc3ccccc3o1)n2CC(=O)O`, the progeny production reads like this: (40 µM) 3.92 ± 2.4%; (100 µM) 17.7 ± 17%.

With `O=S(=O)(NCB(O)O)c1ccc(-c2nnn[nH]2)cc1C(F)(F)F`, the progeny production (40 µM) came to 7.63 ± 2.6% and the progeny production (100 µM) turned out to be 22.1 ± 6.9%.

As for `COc1ccc(COc2cc3oc(=O)c4cc(C(C)O)ccc4c3cc2OC)cc1` (stereo unspecified), the progeny production came out at 5.78 ± 0.94% (40 µM) and 10.9 ± 7% (100 µM).

Take `O=[N+]([O-])c1ccc2c(CCc3c[nH]c4ccccc34)c[nH]c2c1`: the progeny production (40 µM) came to 8.93 ± 1.7% and the progeny production (100 µM) amounted to 35.7 ± 12%.

For the molecule `O=C(/C=C/n1cnc(-c2cc(C(F)(F)F)cc(C(F)(F)F)c2)n1)NNc1cnccn1`, the progeny production runs as follows: (40 µM) 7.43 ± 4%; (100 µM) 14.1 ± 2.6%.

As for `O=S(=O)(Nc1ccccc1)c1ccc(NC(=S)Nc2ccccc2)cc1`, the progeny production was found to be 8.72 ± 4.5% (40 µM) and 11.2 ± 6.4% (100 µM).

Regarding `CC(C)(C)OC(=O)NCc1ccc(C(=O)N[C@H]2CCOC2=O)cc1`, the progeny production runs as follows: (40 µM) 5.57 ± 4.2%; (100 µM) 24.3 ± 18%.

`COc1ccc(CNC(=O)C(NS(=O)(=O)c2ccc3nc(C)sc3c2)C(C)C)cc1` (stereo unspecified) came in with a progeny production (40 µM) of 4.14 ± 1.6% and a progeny production (100 µM) of 6.87 ± 4%.

Source of the values: the supplement of paper PMC10732440.
